STK33 inh – STK33 kinase inhibitors, primary screen, biochemical, luminescence, ADP-Glo, MBP substrate; Serine/threonine-protein kinase 33 (Homo sapiens), Q9BYT3; inhibition, % at 12.5 µM; hit rate 0.44% among 27,000; AID 2322, 2010; in the data active = inhibition above about 20%; inconclusive = no clear call, values can overlap the other calls
Target sequence (Q9BYT3 whole entry, looked up): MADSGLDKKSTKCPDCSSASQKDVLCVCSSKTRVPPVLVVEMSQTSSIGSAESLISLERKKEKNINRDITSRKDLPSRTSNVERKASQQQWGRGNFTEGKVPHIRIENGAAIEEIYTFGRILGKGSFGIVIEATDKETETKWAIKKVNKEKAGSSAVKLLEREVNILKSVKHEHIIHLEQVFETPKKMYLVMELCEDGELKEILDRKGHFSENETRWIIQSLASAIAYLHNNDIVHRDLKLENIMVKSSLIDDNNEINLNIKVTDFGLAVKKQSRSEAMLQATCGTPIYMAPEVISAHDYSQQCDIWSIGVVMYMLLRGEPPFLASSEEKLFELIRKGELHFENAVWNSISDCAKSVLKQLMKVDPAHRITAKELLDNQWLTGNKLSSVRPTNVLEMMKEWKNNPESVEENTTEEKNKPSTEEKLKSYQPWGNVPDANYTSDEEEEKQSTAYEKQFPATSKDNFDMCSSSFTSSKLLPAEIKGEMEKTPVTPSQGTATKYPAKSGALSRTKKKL
NOMO-1 viab – NOMO-1 AML cell viability reduction, primary screen, STK33 inhibitor project, CellTiter-Glo luminescence; NOMO-1 AML viability, 72 h; hit rate 7.5% among 37,000; inhibition, % (test concentration not listed); in the data active = inhibition above about 80%; inconclusive = no clear call, values can overlap the other calls
PD-1 reversal – activators reversing PD-1 mediated T-cell inhibition, primary screen, luminescence, primary human CD4 T cells, PD-L1 beads. AID 2316, 2010. activation, % (no concentration beside the values). CellTiter-Glo 96 h. 29,000 tested, under 10 active; call rule not given here
Of the large screens only hits and unclear results are named; the others gave an inactive call. The entries come from a sample that favours hits as a whole.

C[C@H](CO)N1C[C@H](C)[C@H](CN(C)Cc2ccncc2)Oc2ccc(NC(=O)Nc3ccc(C(F)(F)F)cc3)cc2CC1=O	NOMO-1 viab 126
C[C@@H]1CN([C@H](C)CO)C(=O)Cc2cc(NS(=O)(=O)c3ccccc3)ccc2O[C@H]1CN(C)Cc1ccc(C(F)(F)F)cc1	none
C=CCc1ccc(O[C@@H]2O[C@H](CO)[C@@H](O)[C@H](O)[C@H]2O)c(O[C@@H]2O[C@H](CO)[C@@H](O)[C@H](O)[C@H]2O)c1	NOMO-1 viab 120
C[C@@H]1CN([C@H](C)CO)C(=O)Cc2cc(NS(C)(=O)=O)ccc2O[C@@H]1CN(C)Cc1ccc(C(=O)Nc2ccccc2N)cc1	none (no result: STK33 inh)
COc1cc([C@@H]2c3cc4c(cc3C(OC3O[C@@H]5COC(C)O[C@H]5[C@H](O)[C@H]3O)C3COC(=O)[C@@H]32)OCO4)cc(OC)c1O (stereo partly specified)	NOMO-1 viab 101 (no result: PD-1 reversal)
C[C@H]1CN([C@@H](C)CO)C(=O)c2cc(NC(=O)Nc3ccc4c(c3)OCO4)ccc2O[C@@H]1CN(C)Cc1ccc2c(c1)OCO2	none (no result: STK33 inh)
Cn1c(SCC(=O)Nc2cc(C(F)(F)F)ccc2Cl)nnc1-c1ccc(Br)cc1	none
COc1ccc(NC(=O)Nc2ccc3c(c2)C(=O)N([C@H](C)CO)C[C@@H](C)[C@@H](CN(C)Cc2ccc4c(c2)OCO4)O3)cc1	none
CC(=O)C1C(=O)[C@@H]2[C@H]3c4c[nH]c5cccc(c45)C[C@H]3C(C)(C)N2C1=O (stereo partly specified)	NOMO-1 viab 131
COc1ccc(CCNC(=S)n2cc(C)cn2)cc1OC	NOMO-1 viab 111
Cc1nnc(SCC(=O)Nc2ccccc2C(=O)c2ccccc2)s1	none (no result: NOMO-1 viab, PD-1 reversal)
CCC(C)C(O)C(C)(O)/C=C/C1=CC2=C(Cl)C(=O)C(C)(O)C(OC(C)=O)C2CO1 (stereo unspecified)	NOMO-1 viab 120
COc1ccc(S(=O)(=O)Nc2ccc3c(c2)C(=O)N([C@@H](C)CO)C[C@H](C)[C@H](CN(C)Cc2ccc(Oc4ccccc4)cc2)O3)cc1	NOMO-1 viab 123 (no result: PD-1 reversal)
C[C@H](CO)N1C[C@H](C)[C@H](CN(C)Cc2ccc(C(=O)Nc3ccccc3N)cc2)Oc2c(NC(=O)NC3CCCCC3)cccc2C1=O	NOMO-1 viab 120 (no result: STK33 inh)
CCOC(=O)c1c(NC(=O)Cn2cnc3ccccc3c2=O)sc2c1CCCC2	none
C[C@H](CO)N1C[C@H](C)[C@@H](CN(C)Cc2ccc(C(=O)O)cc2)Oc2c(NC(=O)c3nc4ccccc4s3)cccc2C1=O	none (no result: STK33 inh)
C[C@H](CO)N1C[C@H](C)[C@H](CN(C)Cc2ccc(C(=O)Nc3ccccc3N)cc2)Oc2ccc(NC(=O)C3CCCCC3)cc2CC1=O	NOMO-1 viab 141 (no result: STK33 inh)
C[C@@H]1CN([C@@H](C)CO)C(=O)c2cc(NC(=O)Nc3ccc(F)cc3)ccc2O[C@H]1CN(C)Cc1ccc2c(c1)OCO2	none (no result: STK33 inh)
c1ccc(C(c2ccccc2)N2CCC2)cc1	none (no result: STK33 inh)
C[C@@H]1CN([C@@H](C)CO)C(=O)Cc2cc(NC(=O)Nc3ccc(C(F)(F)F)cc3)ccc2O[C@@H]1CN(C)Cc1ccccc1	NOMO-1 viab inconclusive (no result: PD-1 reversal)
CC1(C)C=Cc2c(c(CCO)c3occ(-c4ccc(O)c(O)c4)c(=O)c3c2O)O1	none
COc1ccc(S(=O)(=O)N(CC(N)=O)c2ccc(C)cc2)cc1Br	none
CCn1c(SCC(=O)Nc2ccc(C)cc2)nnc1-c1cccnc1	none (no result: PD-1 reversal)
CC(=O)c1cccc(NC(=O)CSc2nc3ccc([N+](=O)[O-])cc3s2)c1	none
Cc1ccc(S(=O)(=O)N(C)C[C@@H]2Oc3c(NC(=O)NC4CCCCC4)cccc3C(=O)N([C@H](C)CO)C[C@@H]2C)cc1	NOMO-1 viab 91 (no result: STK33 inh)
O=C(Nc1cccc(S(=O)(=O)N2CCCC2)c1)c1cc(-n2cnnc2)ccc1Cl	none
C[C@H](CO)N1C[C@H](C)[C@H](CN(C)Cc2ccc(Oc3ccccc3)cc2)Oc2ccc(NS(=O)(=O)c3ccccc3)cc2C1=O	NOMO-1 viab inconclusive (no result: STK33 inh)
C[C@@H]1CN([C@@H](C)CO)C(=O)Cc2cc(NC(=O)NC3CCCCC3)ccc2O[C@@H]1CN(C)C(=O)Nc1ccc(C(F)(F)F)cc1	none
O=C(Nc1ccccc1)c1ccc(S(=O)(=O)c2cccc(S(=O)(=O)N3CCOCC3)c2)cc1	none
C[C@H](CO)N1C[C@H](C)[C@H](CN(C)Cc2ccc(C(=O)O)cc2)Oc2c(NC(=O)NC3CCCCC3)cccc2C1=O	none (no result: STK33 inh)
Cc1c(Br)ccc(NC(=O)CSc2nnnn2-c2ccccc2)c1C	none (no result: PD-1 reversal)
CCC(Oc1cccc(NC(=O)c2ccc([N+](=O)[O-])cc2)c1)C(=O)c1ccccc1 (stereo unspecified)	none (no result: PD-1 reversal)
C[C@H]1CN([C@@H](C)CO)C(=O)Cc2cc(NS(C)(=O)=O)ccc2O[C@H]1CN(C)Cc1ccc(C(=O)Nc2ccccc2N)cc1	NOMO-1 viab 84 (no result: STK33 inh)
C[C@H](CO)N1C[C@H](C)[C@H](CN(C)Cc2ccc(C(=O)Nc3ccccc3N)cc2)Oc2ccc(NS(C)(=O)=O)cc2CC1=O	NOMO-1 viab 129 (no result: STK33 inh)
CCOc1ccc(C)cc1S(=O)(=O)n1cnc2ccccc21	NOMO-1 viab 127
